Measurements published in PubChem BioAssay (NCATS).
Inconclusive results are not listed. Active and inactive are the calls of the source. Unless noted, the call rests on the fitted dose curve; in most records, active means well fitted curve in either direction with a large enough effect (not every such curve was filed as active); inconclusive means small, poorly fitted or top-dose-only effect, or another doubt; inactive means flat fitted curve, though single readings scatter.

Assays:
[1] = AP1 Signaling Pathway (AID 357); conditions: ME-180 AP-1-bla reporter, EGF-induced, beta-lactamase ratio, 5 h; at 17.2 µM (top of the series) unless noted;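 further: ME-180 reporter cells stimulated with EGF at its EC50 level; on the % scale 0 is the no-effect control and ±100 the full control effect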
Procedure, shortened: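 Cells are seeded overnight, exposed to compound titrations and an EC50 level of EGF for 5 hours at 37 °C, then loaded with CCF4 dye for 2.5 hours. Beta-lactamase activity under the AP-1 element is read as a blue/green ratio.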

[2] = NFAT Signaling Pathway (AID 444); conditions: Jurkat NFAT-bla M1, carbachol, beta-lactamase ratio, 5 h; at 17.2 µM (top of the series) unless noted;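 further: carbachol stimulus at about its EC50 of 1 µM final; on the % scale 0 is the no-effect control and ±100 the full control effect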
Procedure, shortened: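 Read-out: CCF4 FRET ratio (460 nm/530 nm) after 1 h RT dye loading, used for %activity and AC50 from titration series. Cells: Jurkat NFAT-β-lactamase/M1 line, treated with compound plus 1 uM carbachol for 5 h, 37 °C.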

[3] = Stat Signaling Pathway (AID 446); conditions: ME-180 SIE beta-lactamase reporter, IL-6 stimulated, 5 h; at 17.2 µM (top of the series) unless noted;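 further: ME-180 cervical cancer cells given 40 pM IL-6 alongside compound; SIE-controlled beta-lactamase reporter measured as 460/530 nm FRET emission ratio; on the % scale 0 is the no-effect control and ±100 the full control effect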
Procedure, shortened: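 Compound effects on IL-6-induced STAT reporter activity were measured in ME-180 cells. After overnight culture, cells were co-treated with 40 pM IL-6 for 5 hrs before beta-lactamase substrate loading at room temperature.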

[4] = target: Glucocorticoid receptor (Homo sapiens) (UniProt P04150); experiment: GR-GFP Redistribution (AID 450;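 active means compounds whose dose series gives a full or clear partial fitted curve of increased nuclear translocation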; further: potency means the concentration at half of the fitted maximal effect)
[5] = target: Glucocorticoid receptor (Homo sapiens) (UniProt P04150); experiment: GR-EFC Redistribution (AID 451; calls by dose curve; further: potency means the concentration at half of the fitted maximal effect); conditions: CHO-K1 GR-EFC translocation, beta-gal luminescence, 2 h
Procedure, shortened: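 Translocation of GR-ED fusion to nuclear EA restores b-gal, read by luminescence after 1 h room-temperature detection. Engineered CHO-K1 biosensor cells, 1,000/well, exposed 2 h at 37 C to titrations up to 46 uM final.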

[6] = target: Mitogen-activated protein kinase 10 (Mus musculus) (UniProt Q61831); experiment: JNK3 AlphaScreen Assay (AID 530);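 further: kinase came from lysate of stimulated human HepG2 cells; signal reports phosphorylation of biotinylated GST-cJun 1-79 at Ser73 with 10 µM ATP; on the % scale 0 is the no-effect control and ±100 the full control effect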
Procedure, shortened: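 qHTS titrations with 15 min compound pre-incubation before adding ATP (10 uM final). Read-out: AlphaScreen of Ser73-phosphorylated biotin-GST-cJun using HepG2 lysate JNK3 activated by IL-1β and TNFα.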

[7] = target: Cytochrome P450 2D6 (Homo sapiens) (UniProt P10635); experiment: qHTS Assay for Inhibitors and Substrates of Cytochrome P450 2D6 (AID 891; active means well fitted curve in the direction sought with a large enough effect; an effect the other way counts as inactive or inconclusive; further: potency means the concentration at half of the fitted maximal effect; nearly all actives have a fitted effect of over 60% in size)
Procedure, shortened: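 Luminescent read-out of luciferin formed by 5 nM human CYP2D6 demethylating 30 uM Luciferin-ME EGE (Km level) over 60 min at room temperature after NADPH regeneration addition. Data normalized to full inhibition by 1.43 uM quinidine.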

[8] = target: Cytochrome P450 2C19 (Homo sapiens) (UniProt P33261); experiment: qHTS Assay for Inhibitors and Substrates of Cytochrome P450 2C19 (AID 899; active means well fitted curve in the direction sought with a large enough effect; an effect the other way counts as inactive or inconclusive; further: potency means the concentration at half of the fitted maximal effect; nearly all actives have a fitted effect of over 60% in size)
Procedure, shortened: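 Reactions contain 5nM enzyme, 10uM Luciferin-H EGE (KM) and 50mM KPO4; compound preincubates 10 min at 37C, NADPH regeneration starts turnover for 60 min. Luminescence after detection reagent gives activity.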

[9] = target: Cytochrome P450 3A4 (Homo sapiens) (UniProt P08684); experiment: qHTS Assay for Activators of Cytochrome P450 3A4 (AID 885; active means well fitted curve in the direction sought with a large enough effect; an effect the other way counts as inactive or inconclusive; further: nearly all actives have a fitted effect of over 65% in size)
Procedure, shortened: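 CYP3A4 activity: Luciferin-PPXE O-dealkylation, 25uM substrate, 200mM KPO4, RT throughout. Read-out is luciferase luminescence; higher values reflect activation.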

[10] = target: DNA dC->dU-editing enzyme APOBEC-3G (Homo sapiens) (UniProt Q9HC16); experiment: qHTS for inhibitors of Vif-A3G interactions: Validation (AID 588379; active means well fitted curve in the direction sought with a large enough effect; an effect the other way counts as inactive or inconclusive; further: 0% is about no effect)
Procedure, shortened: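 Yellow fluorescence (Ex 488, Em 500-530) of Vif-coexpressing HeLa A3G-eYFP cells, scanned by Acumen cytometer, reports blocked A3G degradation. Cells plated at 700/well overnight at 37 deg C before compound addition, then a further overnight compound incubation at 37 deg C.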

[11] = target: 3',5'-cyclic-AMP phosphodiesterase 4B (Homo sapiens) (UniProt Q07343); experiment: qHTS Assay for Inhibitors of PDE-IV (AID 607; active means well fitted activation curve with a large enough effect in the main read-out, with a control signal flat, not every such curve was filed as active; further: % of control where 0% means no effect)
Procedure, shortened: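 ACTOne HEK293 cells carry a modified cAMP-gated CNG channel and express endogenous PDE4; plated 1000 cells/well, compounds up to 22.9 uM final. Membrane-potential dye fluorescence (ex 535/em 590) was read; parental cells received 10 uM forskolin + 100 uM RO 20-1724.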

[12] = qHTS Assay for Identification of Small Molecule Agonists for Hypoxia Response Element Signaling Pathway (AID 914; active means well fitted activation curve with a large enough effect in the signal ratio, with a control signal flat, not every such curve was filed as active; the % refers to the signal ratio; further: potency means the concentration at half of the fitted maximal effect; on activation: % of control where 0% means no effect); conditions: ME-180 (cervical carcinoma) HRE-bla reporter, beta-lactamase ratio, CoCl2, 17 h; activation: stronger effect = higher value
Procedure, shortened: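 Cells were plated overnight, pin-dosed with compound in a titration series, co-stimulated with EC50 CoCl2 and incubated 17 hours at 37 degrees Celsius. CCF4 substrate was then loaded, and AC50 values came from the 460nm/530nm ratio.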

[13] = target: Guanine nucleotide-binding protein G(i) subunit alpha-1 (Homo sapiens) (UniProt P63096); experiment: qHTS Assay for Inhibitors of RGS12 GoLoco Motif Activity (Green Fluorophore) (AID 879; active means well fitted curve in the direction sought with a large enough effect; an effect the other way counts as inactive or inconclusive;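 further: 0% = labeled peptide with Gαi1 and full inhibition = labeled peptide alone without protein; negative values mean loss of peptide binding seen as reduced polarization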)
Procedure, shortened: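 A drop in FITC polarization marked displacement of the FITC-tagged RGS12 GoLoco peptide (10 nM) from Gαi1 (50 nM). Compounds were incubated 10 min at room temperature in Tris pH 7.5 buffer containing 150 mM NaCl, 0.1 mM GDP and 0.05% NP40; unlabeled peptide titration served as control.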

[14] = qHTS Assay for Identification of Small Molecule Antagonists for NFkB Signaling Pathway (AID 895; active means well fitted inhibition curve with a large enough effect in the signal ratio, with a control signal flat, not every such curve was filed as active; the % refers to the signal ratio; further: on the % scale 0 is the no-effect control and ±100 the full control effect)
Procedure, shortened: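 Beta-lactamase reporter read-out (460 and 530 nm emission ratio, 405 nm excitation, 2 hrs substrate loading RT) after 5 hr stimulation with 10 pM TNF alpha in compound-treated NFkB-bla ME-180 cells in low-serum medium.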

[15] = qHTS Assay for Identification of Small Molecule Agonists for Thrombopoietin (TPO) Signaling Pathway (AID 917; active means well fitted curve in the direction sought with a large enough effect; an effect the other way counts as inactive or inconclusive; further: on the % scale 0 is the no-effect control and ±100 the full control effect)
Procedure, shortened: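 Ba/F3 (mouse) + hTPO receptor + GpIIb-promoter luciferase; IL-3 withdrawn overnight; compound + 26 pM TPO (EC50), 24 hrs, 37 C, 5% CO2; Steadylite luminescence, 10 min RT.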

[16] = target: Muscarinic acetylcholine receptor M1 (Rattus norvegicus) (UniProt P08482); experiment: qHTS Assay for Antagonists of Acetylcholine Muscarinic M1 Receptor: Kinetic Measurement of Intracellular Calcium Response (AID 943; active means well fitted curve in the direction sought with a large enough effect; an effect the other way counts as inactive or inconclusive;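 further: Fluo-4 calcium signal as peak divided by basal fluorescence over 4 min; nearly all actives have a fitted effect of over 75% in size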)
Procedure, shortened: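 Antagonism measured as reduction of carbachol-evoked (EC80, 100 nM final) calcium flux in rat M1-CHO cells after 10 min compound exposure. Fluo-4 signal read kinetically; ratio of maximal to basal fluorescence.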

[17] = target: Pyruvate kinase (Leishmania mexicana) (UniProt Q27686); experiment: qHTS Validation Assay for Inhibitors of Leishmania Mexicana Pyruvate Kinase (AID 945; active means well fitted curve in the direction sought with a large enough effect; an effect the other way counts as inactive or inconclusive;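 further: 0% = DMSO only neutral control wells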)
Procedure, shortened: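 The enzyme is a highly purified E451W mutant of LmPYK used at 0.2 nM. It converts 0.5 mM PEP and 0.1 mM ADP over 1 h at room temperature; product ATP is quantified by luciferase luminescence relative to DMSO controls.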

[18] = target: Pyruvate kinase PKM (Homo sapiens) (UniProt P14618); experiment: qHTS Assay for Activators of Human Muscle Pyruvate Kinase (AID 954; active means well fitted curve in the direction sought with a large enough effect, not every such curve was filed as active;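 further: 0% = uninhibited enzyme and -100% = no enzyme or full thiadiazolimine inhibition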)
Procedure, shortened: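 A coupled luminescent readout tracked ATP made from ADP by purified PKM2. Final conditions included 0.1 nM enzyme, PEP and ADP at 0.5 and 0.1 mM, pH 7.2 imidazole buffer with BSA, and a one-hour room-temperature reaction.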

[19] = target: Alpha-galactosidase A (Homo sapiens) (UniProt P06280); experiment: Counterscreen for Glucocerebrosidase Inhibitors: qHTS Assay for Human alpha-Galactosidase at pH 4.5 (AID 992; active means well fitted curve in the direction sought with a large enough effect; an effect the other way counts as inactive or inconclusive; further: 0% is about no effect)
Procedure, shortened: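 Citrate buffer pH 4.5, Tween-20 0.005%. Enzyme 2 nM, substrate 80 uM, 20 min RT. Stop pH 10. Fluorescence Ex 365/Em 440. AC50 by Hill fit.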

[20] = target: alpha-glucosidase (Oryza sativa, rice) (UniProt Q653V4); experiment: Counterscreen for Glucocerebrosidase Inhibitors: qHTS Assay for Rice alpha-Glucosidase at pH 5.0 (AID 997; active means well fitted curve in the direction sought with a large enough effect; an effect the other way counts as inactive or inconclusive;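 further: 0% = full activity with enzyme and -100% = basal without enzyme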)
Procedure, shortened: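 Endpoint fluorogenic assay at pH 5.0: compounds (0.7 nM to 77 uM) titrated against 4 nM rice enzyme and 400 uM 4-MU-alpha-glucoside for 20 min at room temperature; NaOH/glycine stop, read ex 365/em 440 nm, Hill-fitted AC50.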

Chain of Glucocorticoid receptor (Homo sapiens) (P04150 whole entry, looked up, the tested form may be a part): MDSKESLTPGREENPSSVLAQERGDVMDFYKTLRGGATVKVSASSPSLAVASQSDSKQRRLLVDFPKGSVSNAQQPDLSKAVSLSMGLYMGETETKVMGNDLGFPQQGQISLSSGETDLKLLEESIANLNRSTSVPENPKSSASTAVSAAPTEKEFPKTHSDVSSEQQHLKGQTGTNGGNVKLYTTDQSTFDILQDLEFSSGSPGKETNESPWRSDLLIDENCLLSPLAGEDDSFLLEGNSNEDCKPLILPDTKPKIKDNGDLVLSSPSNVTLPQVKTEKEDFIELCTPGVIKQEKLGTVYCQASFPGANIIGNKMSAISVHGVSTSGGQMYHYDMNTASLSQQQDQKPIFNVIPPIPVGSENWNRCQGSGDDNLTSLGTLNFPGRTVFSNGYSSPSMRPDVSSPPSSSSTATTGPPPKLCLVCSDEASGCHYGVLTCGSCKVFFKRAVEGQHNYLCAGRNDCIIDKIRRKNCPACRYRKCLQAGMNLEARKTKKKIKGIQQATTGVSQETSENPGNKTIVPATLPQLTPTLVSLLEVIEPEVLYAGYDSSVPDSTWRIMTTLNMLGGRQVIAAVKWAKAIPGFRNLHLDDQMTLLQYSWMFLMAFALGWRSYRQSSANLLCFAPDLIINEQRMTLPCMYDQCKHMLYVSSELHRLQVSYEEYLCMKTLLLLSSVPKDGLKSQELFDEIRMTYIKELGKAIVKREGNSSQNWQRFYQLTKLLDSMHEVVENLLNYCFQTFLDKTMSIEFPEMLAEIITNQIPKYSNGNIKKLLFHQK
Chain of 3',5'-cyclic-AMP phosphodiesterase 4B (Homo sapiens) (Q07343 whole entry, looked up): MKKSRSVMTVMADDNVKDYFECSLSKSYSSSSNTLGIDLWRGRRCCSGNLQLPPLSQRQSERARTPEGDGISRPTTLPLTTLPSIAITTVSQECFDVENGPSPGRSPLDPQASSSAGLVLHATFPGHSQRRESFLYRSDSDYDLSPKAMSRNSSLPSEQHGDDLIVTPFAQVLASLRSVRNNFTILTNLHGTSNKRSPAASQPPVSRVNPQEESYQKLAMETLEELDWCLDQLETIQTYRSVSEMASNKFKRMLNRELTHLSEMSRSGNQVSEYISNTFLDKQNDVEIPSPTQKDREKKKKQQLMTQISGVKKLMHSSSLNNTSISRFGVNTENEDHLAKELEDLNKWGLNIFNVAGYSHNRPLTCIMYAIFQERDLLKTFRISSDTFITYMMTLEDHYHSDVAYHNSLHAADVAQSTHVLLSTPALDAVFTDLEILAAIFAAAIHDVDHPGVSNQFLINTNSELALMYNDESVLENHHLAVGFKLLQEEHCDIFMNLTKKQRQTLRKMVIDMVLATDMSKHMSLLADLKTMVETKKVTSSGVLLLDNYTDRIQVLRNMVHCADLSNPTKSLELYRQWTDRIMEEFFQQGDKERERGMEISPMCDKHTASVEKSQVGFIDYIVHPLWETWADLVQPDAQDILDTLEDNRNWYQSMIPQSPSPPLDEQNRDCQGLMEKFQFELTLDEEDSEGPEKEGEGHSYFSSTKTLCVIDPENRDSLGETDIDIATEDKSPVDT
Chain of Cytochrome P450 3A4 (Homo sapiens) (P08684 whole entry, looked up): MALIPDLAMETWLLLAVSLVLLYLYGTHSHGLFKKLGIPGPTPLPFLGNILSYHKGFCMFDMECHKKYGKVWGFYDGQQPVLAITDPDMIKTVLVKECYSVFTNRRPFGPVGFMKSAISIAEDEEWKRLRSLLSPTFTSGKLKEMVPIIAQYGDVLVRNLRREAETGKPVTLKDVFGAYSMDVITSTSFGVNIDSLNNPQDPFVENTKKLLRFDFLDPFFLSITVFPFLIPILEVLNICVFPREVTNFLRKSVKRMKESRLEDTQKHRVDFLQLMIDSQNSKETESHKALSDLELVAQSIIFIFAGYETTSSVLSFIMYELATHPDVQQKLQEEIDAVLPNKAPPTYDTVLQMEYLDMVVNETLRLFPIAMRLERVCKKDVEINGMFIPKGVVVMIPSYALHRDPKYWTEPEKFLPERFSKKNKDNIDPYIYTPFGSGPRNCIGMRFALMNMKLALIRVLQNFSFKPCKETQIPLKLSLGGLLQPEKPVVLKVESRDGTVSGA
Chain of Pyruvate kinase PKM (Homo sapiens) (P14618 whole entry, looked up): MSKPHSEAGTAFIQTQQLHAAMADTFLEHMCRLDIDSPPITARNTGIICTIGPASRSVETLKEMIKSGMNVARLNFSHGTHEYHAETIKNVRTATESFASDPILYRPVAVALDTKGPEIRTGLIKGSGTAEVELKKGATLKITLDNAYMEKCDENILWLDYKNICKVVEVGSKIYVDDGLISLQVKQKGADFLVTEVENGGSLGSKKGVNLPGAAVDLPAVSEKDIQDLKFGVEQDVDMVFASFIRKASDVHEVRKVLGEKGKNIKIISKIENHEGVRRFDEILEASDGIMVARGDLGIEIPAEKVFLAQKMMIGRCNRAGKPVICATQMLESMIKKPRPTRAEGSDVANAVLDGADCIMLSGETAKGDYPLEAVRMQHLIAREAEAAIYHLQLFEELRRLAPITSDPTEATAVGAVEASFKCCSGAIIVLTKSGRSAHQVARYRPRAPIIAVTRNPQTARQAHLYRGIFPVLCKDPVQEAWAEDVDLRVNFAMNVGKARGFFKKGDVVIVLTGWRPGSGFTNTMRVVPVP
Chain of Cytochrome P450 2C19 (Homo sapiens) (P33261 whole entry, looked up): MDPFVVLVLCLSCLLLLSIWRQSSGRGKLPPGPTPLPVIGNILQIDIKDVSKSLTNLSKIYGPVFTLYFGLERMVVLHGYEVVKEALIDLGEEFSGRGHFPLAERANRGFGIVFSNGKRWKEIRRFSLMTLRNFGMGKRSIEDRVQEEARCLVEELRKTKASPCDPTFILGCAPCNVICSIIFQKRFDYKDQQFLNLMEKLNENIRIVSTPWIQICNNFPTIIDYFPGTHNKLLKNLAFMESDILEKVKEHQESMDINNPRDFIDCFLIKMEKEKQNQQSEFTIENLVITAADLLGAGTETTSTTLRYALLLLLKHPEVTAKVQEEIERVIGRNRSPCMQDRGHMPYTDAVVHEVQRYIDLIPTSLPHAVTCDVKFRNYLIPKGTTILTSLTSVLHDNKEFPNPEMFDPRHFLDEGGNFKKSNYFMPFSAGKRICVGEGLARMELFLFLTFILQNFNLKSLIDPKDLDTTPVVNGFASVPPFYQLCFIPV
Chain of Muscarinic acetylcholine receptor M1 (Rattus norvegicus) (P08482 whole entry, looked up): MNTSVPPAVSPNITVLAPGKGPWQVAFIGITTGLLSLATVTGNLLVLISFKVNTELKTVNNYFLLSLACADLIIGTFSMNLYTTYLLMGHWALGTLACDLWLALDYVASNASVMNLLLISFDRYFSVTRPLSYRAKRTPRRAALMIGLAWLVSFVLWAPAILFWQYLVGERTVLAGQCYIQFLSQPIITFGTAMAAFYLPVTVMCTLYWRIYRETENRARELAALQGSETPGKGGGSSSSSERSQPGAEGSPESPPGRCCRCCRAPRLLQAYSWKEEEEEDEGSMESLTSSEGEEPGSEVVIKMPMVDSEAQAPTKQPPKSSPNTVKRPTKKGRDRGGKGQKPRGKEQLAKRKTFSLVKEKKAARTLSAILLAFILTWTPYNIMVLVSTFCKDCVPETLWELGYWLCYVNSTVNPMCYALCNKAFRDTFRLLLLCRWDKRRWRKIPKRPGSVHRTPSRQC
Chain of Guanine nucleotide-binding protein G(i) subunit alpha-1 (Homo sapiens) (P63096 whole entry, looked up): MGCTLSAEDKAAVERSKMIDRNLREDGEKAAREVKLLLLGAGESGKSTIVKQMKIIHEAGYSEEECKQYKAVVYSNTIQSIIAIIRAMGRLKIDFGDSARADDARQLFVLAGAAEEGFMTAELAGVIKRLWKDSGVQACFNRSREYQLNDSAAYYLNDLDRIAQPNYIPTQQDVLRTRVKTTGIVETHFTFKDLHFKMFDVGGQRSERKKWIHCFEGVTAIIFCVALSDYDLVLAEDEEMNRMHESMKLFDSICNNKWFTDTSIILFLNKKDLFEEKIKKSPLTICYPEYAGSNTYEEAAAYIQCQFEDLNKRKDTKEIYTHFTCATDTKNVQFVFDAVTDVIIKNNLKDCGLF
Chain of Pyruvate kinase (Leishmania mexicana) (Q27686 2-499 E452W): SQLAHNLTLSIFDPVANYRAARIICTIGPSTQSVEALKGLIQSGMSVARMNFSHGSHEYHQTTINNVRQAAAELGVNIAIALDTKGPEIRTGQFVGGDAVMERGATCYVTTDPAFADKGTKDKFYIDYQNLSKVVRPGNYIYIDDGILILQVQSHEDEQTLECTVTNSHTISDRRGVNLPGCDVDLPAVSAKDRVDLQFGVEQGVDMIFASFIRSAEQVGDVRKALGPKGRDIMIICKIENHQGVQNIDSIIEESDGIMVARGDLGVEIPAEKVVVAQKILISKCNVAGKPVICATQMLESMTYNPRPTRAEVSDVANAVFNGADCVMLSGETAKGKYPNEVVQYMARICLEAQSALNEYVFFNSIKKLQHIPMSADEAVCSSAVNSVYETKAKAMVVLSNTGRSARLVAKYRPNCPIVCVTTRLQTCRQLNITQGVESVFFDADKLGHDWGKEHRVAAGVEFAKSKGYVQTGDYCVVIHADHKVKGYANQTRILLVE
Chain of DNA dC->dU-editing enzyme APOBEC-3G (Homo sapiens) (Q9HC16 whole entry, looked up): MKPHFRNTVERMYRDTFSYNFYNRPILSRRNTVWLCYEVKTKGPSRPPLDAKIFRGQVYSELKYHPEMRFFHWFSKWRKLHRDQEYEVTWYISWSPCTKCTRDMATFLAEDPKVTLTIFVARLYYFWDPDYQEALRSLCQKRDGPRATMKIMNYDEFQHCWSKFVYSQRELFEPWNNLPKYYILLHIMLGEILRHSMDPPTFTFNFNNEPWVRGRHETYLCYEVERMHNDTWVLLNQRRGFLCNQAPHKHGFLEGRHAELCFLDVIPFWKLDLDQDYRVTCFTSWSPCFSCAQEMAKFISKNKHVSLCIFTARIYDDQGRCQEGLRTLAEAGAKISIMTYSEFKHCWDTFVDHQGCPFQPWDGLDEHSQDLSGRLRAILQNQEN

CC(C)(C)c1cc(Br)c(O)c(CN(Cc2cc(C(C)(C)C)cc(Br)c2O)C2CCCCC2)c1
inactive: activity change, negative = inhibition [1] 10.4% [at 7.69 µM] | activity change, negative = inhibition [2] 3.39% [at 7.69 µM] | activity, negative = inhibition [3] -1.22% [at 7.69 µM] | Potency [4] > 46 µM | Potency [5] > 9.22 µM | activity change, negative = inhibition [6] 19.2% [at 11.4 µM]
active: Potency [7] 0.199 µM | Potency [8] 0.631 µM

COC1=CC(=O)CC(C)C12Oc1c(Cl)c(OC)cc(OC)c1C2=O (stereo unspecified)
inactive: activity change, negative = inhibition [1] -16.1% | activity change, negative = inhibition [2] -12.3% | activity, negative = inhibition [3] 4.38% | Potency [4] > 20.6 µM | Potency [9] | outcome [10]

COc1ccc(-n2c(=O)c(CCc3ccccc3)nc3cnc(N4CCNCC4)nc32)cc1
active: Potency [12] 3.16 µM
inactive: activity change, negative = inhibition [1] 4.61% [at 7.69 µM] | activity change, negative = inhibition [2] 7.43% [at 7.69 µM] | activity, negative = inhibition [3] 0.474% [at 7.69 µM] | Potency [4] > 9.22 µM | Potency [5] > 46 µM | Potency [6] | Potency [11]

C=CCn1c(=N)c(C(=O)OCC)cc2c(=O)n3cccc(C)c3nc21
inactive: activity change, negative = inhibition [1] 15.5% | activity change, negative = inhibition [2] -23.4% | activity, negative = inhibition [3] 28.1% | Potency [4] > 20.6 µM
active: Potency [12] 10 µM

COC(=O)[C@H]1CCCN1C(=O)Nc1cccc(Oc2c(F)c(F)c(F)c(F)c2F)c1
inactive: activity change, negative = inhibition [1] -14.6% | activity change, negative = inhibition [2] -9.08% | activity, negative = inhibition [3] -7.79% | Potency [4] > 20.6 µM | activation [12] -9.38%

Cc1nn(-c2ccccc2)c2c1C(=O)NC(=O)C(C)(C)C2
inactive: activity change, negative = inhibition [1] -3.8% | activity change, negative = inhibition [2] 0.783% | activity, negative = inhibition [3] 3.56% | Potency [4] > 20.6 µM | activation [12] -11.1%

O=C(CNC1C(=O)Nc2ccccc21)Sc1ccccc1 (stereo unspecified)
inactive: activity change, negative = inhibition [1] -0.11% | activity change, negative = inhibition [2] -10.4% | activity, negative = inhibition [3] 9.1% | Potency [4] > 20.6 µM | activation [12] 4%

CCCCOc1ccccc1C(=O)NCCCCCC(=O)O
inactive: activity change, negative = inhibition [1] 10.2% | activity change, negative = inhibition [2] 11.6% | activity, negative = inhibition [3] 2.29% | Potency [4] > 20.6 µM | activation [12] 8%

CCNC(=O)[C@@H]1O[C@@H](n2cnc3c(N)nc(NCCc4ccc(CCC(=O)O)cc4)nc32)[C@H](O)[C@@H]1O
inactive: activity change, negative = inhibition [1] -2.01% [at 38 µM] | activity change, negative = inhibition [2] 4.74% [at 38 µM] | activity, negative = inhibition [3] 22.6% [at 38 µM] | Potency [4] > 46 µM | Potency [5] > 46 µM | Potency [11] | outcome [13] | Potency [14] | Potency [15] | Potency [16] | Potency [17] | outcome [18] | outcome [19] | outcome [20]
